Data on 15 compounds can be found in PubChem BioAssay (NCATS).

“And” between values parts separate entries of the source, which are not always exact repeats. Identical values can stand only once. Inconclusive results are not listed. Values without a mark were called inactive. The source made the active and inactive calls. Calls follow the shape of the dose curve; as a rule, active = well fitted curve in the direction sought with a large enough effect; inconclusive = small, poorly fitted or top-dose-only effect, or another doubt; inactive = no such curve, though single readings can be large; an effect the other way counts as inactive or inconclusive.

In one assay the test system is MKL-2. The assay can be described thus: qHTS assay to identify novel small-molecules to repurpose for Merkel cell carcinoma treatment (AID 1296009). Also: nearly all actives have a fitted effect of over 60% in size. Also: potency is read from the fitted curve at half-maximal effect. The following applies: MCC and control cell lines, CellTiter-Glo viability, 72 h; series mostly up to 46 µM. Put shortly:
(§1)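 Cell viability measured by CellTiter-Glo following 72 hr compound treatment at 37 degree celsius, with NPC and MIPE libraries tested in 8- and 11-point concentration series.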
In general terms: qHTS replaces the single test concentration by a dilution series.

The next assay concerns C33A. Briefly: Primary qHTS to identify gynecologic anti-cancer compounds using libraries of approved drugs and bioactive compounds (AID 1345084). Also: nearly all actives have a fitted effect of over 55% in size. Also: potency is read from the fitted curve at half-maximal effect. The following applies: Gynecologic cancer cell panel viability, ATPlite luminescence, 48 h; series mostly up to 57.5 µM. Put shortly: (§2)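 Cells, 1,000 per well, plated 16 h, then exposed 48 h at 37 C to compounds. Viability by ATPlite luminescence after 15 min at room temperature.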

A further assay has as its system CASKI. The assay is described as above. Conditions: Gynecologic cancer cell panel viability, ATPlite luminescence, 48 h; series mostly up to 57.5 µM. Put shortly:
as §2
In general terms: In ATP-based viability assays light output follows the ATP content of the culture.

A further assay has as its system Es-2. Described as above. Conditions: Gynecologic cancer cell panel viability, ATPlite luminescence, 48 h; series mostly up to 57.5 µM. Put shortly:
as §2

The test system of a further assay is HeLa. Described as above. The following applies: Gynecologic cancer cell panel viability, ATPlite luminescence, 48 h; series mostly up to 57.5 µM. In short, it runs like this:
as §2

The next assay relates to Hek293T. The assay is described as above. The following applies: Gynecologic cancer cell panel viability, ATPlite luminescence, 48 h, control line for the selectivity index; series mostly up to 57.5 µM. In short, it runs like this:
as §2

For another assay, the system named is PA-1. The description is as above. Conditions: Gynecologic cancer cell panel viability, ATPlite luminescence, 48 h; series mostly up to 57.5 µM. Put shortly:
as §2

Another assay deals with Tov-21-G. The description is as above. Conditions: Gynecologic cancer cell panel viability, ATPlite luminescence, 48 h; series mostly up to 57.5 µM. Put shortly: as §2
Another assay relates to Tov112D. The description is as above. The following applies: Gynecologic cancer cell panel viability, ATPlite luminescence, 48 h; series mostly up to 57.5 µM. In short, it runs like this:
as §2

The nature of assay [1]: qHTS assay to identify inhibitors of the type 1 interferon - major histocompatibility complex class I in skeletal muscle: Counter screen cell viability and HiBit confirmation (AID 1347412). Also: potency is read from the fitted curve at half-maximal effect. As to all read-outs here: nearly all actives have a fitted effect of over 60% in size. Conditions: iHSKM muscle cells + IFN-b, HiBiT or CellTiter-Glo, 24 h; for activity change, negative = inhibition: at 45.9 µM (top of the series). In short, it runs like this: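 Luminescence read-out: Nano-Glo HiBiT lytic signal from C-terminally HiBiT-tagged HLA-B in CRISPR-edited human myoblasts, plus CellTiter Glo ATP as viability counter screen. IFN-beta 4.0 ng/ml; 24 hrs treatment at 37 C, 5% CO2.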

The test system of a further assay is WaGa. Briefly: qHTS assay to identify novel small-molecules to repurpose for Merkel cell carcinoma treatment (AID 1296009). Also: nearly all actives have a fitted effect of over 60% in size. Also: potency is read from the fitted curve at half-maximal effect. The following applies: MCC and control cell lines, CellTiter-Glo viability, 72 h; series mostly up to 46 µM. In short, it runs like this:
as §1

Another assay has as its system JEG-3. Briefly: Primary qHTS to identify gynecologic anti-cancer compounds using libraries of approved drugs and bioactive compounds (AID 1345084). Also: nearly all actives have a fitted effect of over 55% in size. Also: potency is read from the fitted curve at half-maximal effect. The following applies: Gynecologic cancer cell panel viability, ATPlite luminescence, 48 h; series mostly up to 57.5 µM. In short, it runs like this:
as §2

In another assay the test system is OV90. The assay is described as above. Conditions: Gynecologic cancer cell panel viability, ATPlite luminescence, 48 h; series mostly up to 57.5 µM. In short, it runs like this:
as §2

The next assay has as its system UISO. Briefly: qHTS assay to identify novel small-molecules to repurpose for Merkel cell carcinoma treatment (AID 1296009). Also: nearly all actives have a fitted effect of over 60% in size. Also: potency is read from the fitted curve at half-maximal effect. Conditions: MCC and control cell lines, CellTiter-Glo viability, 72 h; series mostly up to 46 µM. In short, it runs like this: as §1
Another assay has as its system SKOV3. Briefly: Primary qHTS to identify gynecologic anti-cancer compounds using libraries of approved drugs and bioactive compounds (AID 1345084). Also: nearly all actives have a fitted effect of over 55% in size. Also: potency is read from the fitted curve at half-maximal effect. Conditions: Gynecologic cancer cell panel viability, ATPlite luminescence, 48 h; series mostly up to 57.5 µM. In short, it runs like this:
as §2

In the next assay the test system is CAOV3. Described as above. Conditions: Gynecologic cancer cell panel viability, ATPlite luminescence, 48 h; series mostly up to 57.5 µM. In short, it runs like this:
as §2

Another assay concerns NIH3T3. The assay can be described thus: qHTS assay to identify novel small-molecules to repurpose for Merkel cell carcinoma treatment (AID 1296009). Also: nearly all actives have a fitted effect of over 60% in size. Also: potency is read from the fitted curve at half-maximal effect. Conditions: MCC and control cell lines, CellTiter-Glo viability, 72 h; at 44.8 µM (top of the series) unless noted. Put shortly:
as §1

Assay [2] can be described thus: Drug repurposing screens with cells derived from glioblastoma tumor samples (AID 1345199). Also: nearly all actives have a fitted effect of over 40% in size. The following applies: GBM patient neurospheres viability, ATP luminescence, 48 h. In short, it runs like this: (§3)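 Primary testing used CD133+ neurospheres from four GBM patients, seven concentrations, 48 h exposure and ATP-based viability; confirmation added three slower-growing patient lines.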

Another assay deals with astro. Described as above. Conditions: viability, ATP luminescence, 48 h; series mostly up to 45.9 µM. Put shortly:
as §3
% is scaled to controls: 0 for no effect and ±100 for the full control effect.

Regarding `CC(C)c1cnn2c(NCc3ccccc3)cc(N[C@@H](CO)[C@H](O)CO)nc12`, the Potency with MKL-2 is 1.05 µM (active); in the assay on C33A it was 7.08 µM (active); with CASKI, 4.47 µM (active); in the assay on Es-2, 1.58 µM (active); with HeLa, 2.82 µM (active); with Hek293T, 1.41 µM (active). The Potency is 1 µM (active) in the assay on PA-1, 1.58 µM (active) in the assay on Tov-21-G, 3.16 µM (active) in the assay on Tov112D and 0.157 µM (active) in assay [1] (HiBiT). For the same compound, the activity change, negative = inhibition in assay [1] (Viability) was 18.9%.

Consider `CN1CCC(CNc2ccc3ncc(-c4cccc(OC(F)(F)F)c4)n3n2)CC1`, for which the Potency entry in the assay on MKL-2, with WaGa, in the assay on C33A, in the assay with Es-2, with HeLa and in the assay on Hek293T was “inactive” each time. The Potency result in the assay with JEG-3, with OV90, in the assay with PA-1, in the assay on Tov-21-G and in the assay on Tov112D was “inactive” each time. The Potency in assay [1] (HiBiT) is 22.2 µM (active); in [1] (Viability) it was 31.3 µM (active).

For `Cn1cc(-c2[nH]c3cc(NC(=O)[C@H](N)C4CCCCC4)cc4c3c2C=NNC4=O)cn1`, the Potency is 0.418 µM (active) with UISO, 2.64 µM (active) in the assay with WaGa, 7.08 µM (active) with SKOV3 and 10 µM (active) in the assay with Tov-21-G. Also, the Potency entry with CASKI and with JEG-3 was “inactive” each time.

Take `NC1(Cc2ccc(Cl)cc2)CCN(c2ncnc3[nH]ccc23)CC1`: the Potency entry in the assay with MKL-2, in the assay on CAOV3, in the assay on CASKI, in the assay on Es-2, in the assay on HeLa and in the assay on PA-1 was “inactive” throughout. The Potency entry in the assay on Tov112D was “inactive”. Besides, the Potency in the assay with C33A and with Hek293T was 10 µM (active) each time.

Take `CC(C)c1cc(-c2n[nH]c(=O)n2-c2ccc3c(ccn3C)c2)c(O)cc1O`: the Potency entry in the assay with MKL-2, in the assay with CAOV3, in the assay on HeLa and with JEG-3 was “inactive” throughout. The Potency in the assay with UISO was 0.372 µM (active); with Hek293T, 0.316 µM (active); in the assay with OV90 it was 2.51 µM (active); in the assay with PA-1, 0.251 µM (active); in the assay on Tov-21-G it was 0.282 µM (active); in [1] (HiBiT), 0.0176 µM (active).

With `C[C@@H]1COC(Nc2ccc3ncnc(Nc4ccc(OCc5nccs5)c(Cl)c4)c3c2)=N1`, in the assay with NIH3T3, the call was inactive. Further, the Potency entry in the assay with HeLa and in the assay with JEG-3 was “inactive” in each case. Besides, the Potency in the assay on SKOV3 was 14.1 µM (active). Besides, the activity change, negative = inhibition in assay [1] (Viability) is -24%.

For the compound `Cc1nc2ccc(CN(C)c3ccc(C(=O)N[C@@H](CCC(=O)O)C(=O)O)s3)cc2c(=O)[nH]1`, the Potency entry with MKL-2, with C33A, in the assay with CAOV3, with CASKI, in the assay on Hek293T and in the assay with SKOV3 was “inactive” each time. For the same compound, the Potency result with astro is “inactive”. Further, the figures for the Potency in the assay on WaGa, in the assay with JEG-3 and with Tov112D were 0.0833 µM (active), 0.631 µM (active) and 0.316 µM (active), respectively. The activity, negative = cell killing was -5.32% and -11.6% in assay [2] (at 45.9 µM (top of the series), tumour line D); 0.947% and 1.27% in assay [2] (at 46.1 µM (top of the series), tumour line C).

In the case of `COc1cc2c(Oc3ccc4[nH]c(C)cc4c3F)ncnc2cc1OCCCN1CCCC1`, the Potency result with UISO, in the assay with WaGa, in the assay on Es-2, in the assay on HeLa, in the assay on Hek293T and in the assay with PA-1 was “inactive” in each case. For the same compound, the figures for the Potency (in the assay on Tov112D; in [1] (HiBiT); in assay [1] (Viability)) were 12.6 µM (active), 19.8 µM (active) and 19.8 µM (active), respectively.

Turning to `COc1cc2c(NC3CCN(C(C)C)CC3)nc(C3CCCCC3)nc2cc1OCCCN1CCCC1`, the Potency in the assay with MKL-2 is 6.62 µM (active); in the assay on C33A it was 28.2 µM (active); in the assay on CAOV3 it was 6.31 µM (active); in the assay with CASKI it was 20 µM (active); with JEG-3, 10 µM (active); with OV90, 11.2 µM (active). Further, the Potency with PA-1 was 31.6 µM (active); in the assay with SKOV3 it was 12.6 µM (active); in the assay with Tov112D, 22.4 µM (active).

`COc1ccc2c(c1)CC[C@@H](CN(C)CC(=O)O)[C@H]2c1ccccc1`: the outcome with NIH3T3 was inactive. For the same compound, the Potency result with C33A, with CAOV3, in the assay with CASKI, in the assay on Es-2, in the assay on HeLa and with Hek293T was “inactive” in each case. The Potency entry in the assay with JEG-3, in the assay with OV90, in the assay with PA-1, in the assay on SKOV3, with Tov-21-G and in the assay with Tov112D was “inactive” in each case.

In the case of `COc1cc2c(Nc3ccc(NC(=O)c4ccccc4)cc3)ncnc2cc1OCCCN1CCOCC1`, the Potency entry with MKL-2, in the assay with UISO, in the assay on Es-2, in the assay on Hek293T, in the assay with PA-1 and in the assay on Tov112D was “inactive” each time. The Potency in the assay on C33A was 25.1 µM (active); in the assay with OV90 it was 25.1 µM (active); with SKOV3, 11.2 µM (active).

As to `Cc1ccc(C(=O)Nc2cccc(C(F)(F)F)c2)cc1-c1ccc2nc(NCCN3CCOCC3)ncc2c1`, the Potency result in the assay with MKL-2, with WaGa and in the assay with Hek293T was “inactive” throughout. For the same compound, the Potency was 22.4 µM (active) in the assay on CAOV3; 14.1 µM (active) with CASKI; 11.2 µM (active) in the assay on Es-2; 11.2 µM (active) with HeLa; 6.31 µM (active) with OV90; 12.6 µM (active) in the assay on PA-1. Further, the Potency in the assay with SKOV3 is 15.8 µM (active); with Tov-21-G, 14.1 µM (active).

Turning to `Cc1ccc(C(N)=O)cc1Nc1nccc(-c2cn(C(C)C)c3cnccc23)n1`, the Potency is 20.9 µM (active) with MKL-2; 4.18 µM (active) in the assay with UISO; 3.16 µM (active) in the assay on C33A; 17.8 µM (active) in the assay with CASKI; 25.1 µM (active) in the assay on HeLa; 17.8 µM (active) with Hek293T. The Potency with OV90 was 17.8 µM (active); with Tov-21-G, 14.1 µM (active); in the assay with Tov112D, 17.8 µM (active); in [1] (HiBiT), 2.49 µM (active). In the assay on JEG-3, the Potency entry is “inactive”. Also, the activity change, negative = inhibition in assay [1] (Viability) is 26.3%.

`c1nc2nc(Nc3ccc(N4CCOCC4)cc3)nc(NC3CCCCC3)c2[nH]1`: the Potency with MKL-2 is 16.6 µM (active); in the assay with HeLa, 2.82 µM (active); in assay [1] (HiBiT) it was 6.25 µM (active). Also, the Potency entry in the assay with C33A, with Es-2, in the assay with Hek293T, in the assay with OV90 and with Tov112D was “inactive” each time.

Consider `CC1(C)CC(=O)c2c(C(F)(F)F)nn(-c3ccc(C(N)=O)c(NC4CCC(OC(=O)CN)CC4)c3)c2C1` (stereo not given), for which the Potency entry in the assay on MKL-2, in the assay on HeLa and in the assay on JEG-3 was “inactive” each time. Further, the Potency in the assay on UISO was 0.264 µM (active); in the assay with OV90 it was 0.355 µM (active); in the assay on PA-1 it was 0.316 µM (active); in the assay with Tov-21-G it was 0.355 µM (active); in assay [1] (HiBiT), 0.0557 µM (active).
